SARS PLP yeast: qHTS of Yeast-based Assay for SARS-CoV PLP; S. cerevisiae expressing SARS-CoV PLpro, growth rescue; Potency, µM (doses to about 32.9 µM), actives largely listed as activators; 330,000 compounds, 0.19% hits; calls by dose curve; note: nearly all actives have a fitted effect of over 55% in size
Pf growth 96h: Primary qHTS for delayed death inhibitors of the malarial parasite plastid, 96 hour incubation | P. falciparum luciferase reporter growth, 96 h | Potency, µM (highest dose often 28.7 µM), most hits filed as inhibitors | 320,000 compounds, 6.9% hits | AID 504834, 2011
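Parasite growth measured via integrated firefly luciferase reporter in P. falciparum. Infected erythrocytes at 2% hematocrit, 0.05% parasitemia final were treated 96 hours at 37 C under 5% CO2, and luminescence was read.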
Sm TGR block: qHTS Assay for the Inhibitors of Schistosoma Mansoni Peroxiredoxins; Schistosoma mansoni thioredoxin glutathione reductase (TGR), Q962Y6; purified TGR, DTNB reduction, TNB absorbance 405 nm; Potency, µM (highest dose often 114 µM), actives largely listed as inhibitors; 360,000 compounds, 3% hits; AID 485364, 2010; note: nearly all actives have a fitted effect of over 60% in size
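Kinetic colorimetric format: TGR-catalysed, NADPH-driven DTNB reduction monitored via TNB absorbance. Enzyme dispensed at 20 nM; compound exposure 15 min at room temperature before reaction start.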
Pf growth 48h: Primary qHTS for delayed death inhibitors of the malarial parasite plastid, 48 hour incubation. P. falciparum luciferase growth in erythrocytes, 48 h. Potency, µM (titrated, usually from 28.7 µM), hits mostly inhibitors. 310,000 compounds, 5.9% hits
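Cell-based growth assay: transgenic P. falciparum expressing firefly luciferase, cultured in red cells within RPMI 1640 containing 0.5% w/v Albumax, 24 mM bicarbonate and gentamycin. A drop in luciferase activity indicates inhibition.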
A number is an active result; – = inactive; ? = inconclusive; · = not tested or not shown; ! = repeats disagree. Most compounds without a hit are left out; they make up all but 12% or so of the library. Unless noted, calls come from the whole dose curve; as a rule, active = well fitted curve in the direction sought with a large enough effect; inconclusive = small, poorly fitted or top-dose-only effect, or another doubt; inactive = no such curve, though single readings can be large; an effect the other way counts as inactive or inconclusive.

SMILES	SARS PLP yeast	Pf growth 96h	Sm TGR block	Pf growth 48h
CN1CCCN(S(=O)(=O)c2ccc3ccccc3c2)CC1	–	–	44.7µM	–
CCOc1cc(CNc2ccccc2)cc(Br)c1OCC(=O)NC(C)(C)C	–	9.28µM	–	?
Cc1ccccc1CC1(CO)CCCN(C(=O)c2ccc(F)cc2)C1 (stereo unspecified)	–	?	–	–
COC(=O)c1cccc(NC(=O)CSc2nnc(C3CC3)n2C)c1	–	–	–	–
CC1CN(S(=O)(=O)c2cccc(C(=O)OC(C)C(=O)NC3CCCCC3C)c2)CC(C)O1 (stereo unspecified)	–	?	–	–
Cc1c(C(=O)Nc2ccccc2)sc2nc(-c3cc4ccccc4oc3=O)[nH]c(=O)c12	·	·	–	·
CC(C)c1ccc2oc(-c3ccc(NC(=O)c4ncn[nH]4)cc3)nc2c1	–	1.7µM	–	?
CCN(Cc1ccncc1)C(=S)Nc1c(C)cccc1C	–	2.1µM	–	–
Cc1ccc(C)c(OCc2nnc(NC(=O)c3ccco3)s2)c1	–	10µM	–	–
CCOC(=O)c1cc(-c2ccc([N+](=O)[O-])cc2)nc2c1c(=O)[nH]c(=O)n2Cc1ccccc1	–	–	–	–
Cn1cc(C(=O)N/N=C/C2=C(N3CCOCC3)C(=C\c3ccccc3)/CC2)ccc1=O	–	?	–	–
COC(=O)c1ccc(C(=O)OC)c(NC(=O)CN2CCN(c3ccccc3OC)CC2)c1	–	–	–	13.1µM
Cc1ccc(NC(=O)COc2ccccc2C(=O)NCc2ccccc2)cc1	–	?	–	?
CCN(CC)CCCNC(=S)N1CCN(c2nc(-c3ccc(F)cc3)cs2)CC1	–	–	–	9.3µM
Cc1ccccc1CSc1nnc2[nH]c(=O)cc(C)n12	·	·	–	·
CN(C)S(=O)(=O)c1cccc(NC(=O)c2ccc(NS(=O)(=O)c3cccs3)cc2)c1	–	·	·	·
COc1ccc(C(CNC(=O)CCNC(=O)c2ccccc2OC)N2CCCC2)cc1 (stereo unspecified)	–	11.7µM	–	?
CCCN1CCC2(CC1)NC(C(=O)O)Cc1c2[nH]c2ccccc12 (stereo unspecified)	–	–	25µM	·
O=C(CCC(=O)Nc1ccccc1)N/N=C/c1cccnc1	–	5.2µM	–	–
CS(=O)(=O)N1N=C(c2cccs2)CC1c1ccco1 (stereo unspecified)	–	–	7.94µM	–
CCOc1ccc(NC(=O)c2cc(=O)c3ccc(C)c(C)c3o2)cc1	·	·	–	·
COc1cc(NC(=O)N2CCC3(CC2)Nc2ccccc2-n2cccc23)cc(OC)c1OC	·	·	–	·
O=C(NCC(=O)c1ccccc1)OCc1ccc([N+](=O)[O-])cc1	–	13µM	–	–
NC(=O)CN1CCN(S(=O)(=O)c2ccc(Cl)cc2)CC1	–	–	·	–
O=C(NC1CCCC1)c1ccc([N+](=O)[O-])s1	–	10.4µM	–	–
SMILES	SARS PLP yeast	Pf growth 96h	Sm TGR block	Pf growth 48h
O=C(c1ccc2ccccc2n1)N1CCN(c2ccccc2)CC1	–	·	–	–
Cc1ccc(C)c(S(=O)(=O)NCC(=O)Nc2ccc3c(c2)OCO3)c1	–	–	–	–
CCCCC(=O)Nc1nnc(S(=O)(=O)N(C)Cc2ccc(Cl)cc2)s1	·	·	–	·
CC1CCN(Cc2c(O)ccc3c(=O)c(-c4nc5ccccc5s4)c(N)oc23)CC1	–	?	–	0.26µM
CC1CCN(C(=O)Cn2nnc(-c3ccc([N+](=O)[O-])cc3)n2)CC1	–	15µM	–	–
Cc1cccc(-n2cc(CN3CCN(c4ccccn4)CC3)c(-c3cccc(F)c3)n2)c1	–	?	–	?
OCCN1CCN(CCCc2c3c(cc4c2CCC4)CCC3)CC1	–	12µM	–	12µM
COCCn1nnnc1C(c1cc2cc(C)ccc2[nH]c1=O)N1CCCCCC1 (stereo unspecified)	–	–	?	–
COc1ccccc1C(=O)O[C@H]1[C@H](Cc2ccccc2)NS(=O)(=O)[C@H]2C[C@@H]3C=C[C@]12O3	–	5.9µM	–	?
CCCCNC(=O)C1=C(N)C(C(=O)Nc2ccc(C)c(S(=O)(=O)N3CCCCC3)c2)SC1=Nc1ccc(C)cc1C (stereo unspecified)	–	10µM	–	·
CC(C)c1csc(CN2CCN(CCc3ccccc3)C(CCO)C2)n1 (stereo unspecified)	–	1.7µM	–	?
COc1ccc(C(CCN2CCN(c3ccccc3)CC2)c2c(OC)cc(OC)c3c(-c4ccccc4)cc(=O)oc23)cc1 (stereo unspecified)	–	4.65µM	–	3.29µM
Nc1nc(Nc2ccccc2Br)nc(C(F)(F)F)n1	–	10µM	–	–
COc1ccc(CCNC(=O)c2c([S-])n(-c3ccc(C)cc3)c3cccc[n+]23)cc1	–	10µM	–	?
COc1ccc(C2=Nn3c(nnc3-c3ccccc3OC)SC2)cc1OC	–	3.7µM!	–	10.4µM
CN(C)C(Cc1ccc(C#N)cc1)C(=O)c1ccccc1 (stereo unspecified)	–	–	–	–
COc1ccc(-n2c(SCC(=O)Nc3cccc4ccccc34)nc(O)cc2=O)cc1	–	0.29µM	–	2.1µM
COc1ccc(NC2CCCN(C(=O)c3cccc(N4CCNC4=O)c3)C2)cc1 (stereo unspecified)	–	–	–	?
Clc1ccc(CN2CCN(c3ncnc4scc(-c5cccs5)c34)CC2)cc1	?	13µM	–	·
CCC(=O)Nc1cccc(-n2nnnc2SCC(=O)NCc2ccco2)c1	–	?	–	–
COc1ccc(OC)c(NC(=O)CSC2=Nc3ccccc3C3=NC(CC(=O)NCc4ccc5c(c4)OCO5)C(=O)N23)c1 (stereo unspecified)	·	·	–	·
CC(NC(=O)c1ccccc1F)C(=O)O (stereo unspecified)	–	–	–	–
N/C(=N\OC(=O)C1CC1)c1ccc([N+](=O)[O-])s1	–	6.57µM	–	?
Cc1c(C(=O)NCCc2ccc(Cl)cc2)sc2nc3n(c(=O)c12)CCCC3	·	·	44.7µM	·
Cn1c(SCC(=O)c2cc(Cl)c(Cl)s2)nnc1-c1ccco1	–	–	25µM	–
SMILES	SARS PLP yeast	Pf growth 96h	Sm TGR block	Pf growth 48h
Cc1cc(C)c2nc(N3CCC(C(=O)N4CCCC4)CC3)sc2c1	–	?	–	8.28µM
COC(=O)c1sc(C(=O)OC)c(C(=O)OC)c1C(=O)OC	–	–	–	–
Cc1cccc(N2CC(C(=O)Nc3nnc(SCc4ccccn4)s3)CC2=O)c1 (stereo unspecified)	–	?	–	–
Cc1cccc2c(N=Nc3ccccc3)c(O)[nH]c12	–	–	?	–
COc1ccc(C(=O)N2CCC(c3nc(-c4ccc(S(=O)(=O)N5CCCC5)cc4)no3)CC2)cc1	·	·	–	·
Cc1c(NC(=O)/C=C/c2cn(-c3ccccc3)nc2-c2ccc(F)cc2)c(=O)n(-c2ccccc2)n1C	–	9.3µM	3.2µM	–
O=C1C2CC=C(Cl)CC2C(=O)N1CCN1CCOCC1 (stereo unspecified)	–	–	–	·
Cc1ccc(S(=O)(=O)NCc2ccc(C(=O)N3CCc4ccccc4C3)cc2)cc1	–	6.6µM	–	?
O=C(Nc1ccn(-c2ccccc2)n1)c1ccc(S(=O)(=O)N2CCCCCC2)cc1	–	?	–	1.04µM
Cc1ccc(CCNC(=O)CN(C)S(=O)(=O)c2ccc3c(c2)n(C)c(=O)c(=O)n3C)cc1	–	9.3µM	–	?
